Bioassay records as filed in PubChem BioAssay.
CCT chaperon mod: changes cytosolic chaperonin activity; purified chaperonin ATPase assay, HTRF ADP detection, 30 min; activity change, % (concentration not given with the values), hits read low; 360,000 tested, 0.3% active; AID 651819; in the data active = activity change below about -30%
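TRiC at 40 or 20 nM final (batch-dependent) in 30 mM Tris pH 7.4, 100 mM KCl, 5 mM MgCl2, 1 mM DTT, with compound at single 76 uM and 10 uM ATP, 30 min at 37 deg C. ADP detected by HTRF Transcreener, 665/615 ratio.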
TSHR antagonist: human thyrotropin receptor antagonism | P16473 | TSHR-expressing cells, TSH-stimulated cAMP HTRF, 2 h; stronger effect = lower value | activity change, negative = inhibition, % at 11.5 µM | 330,000 tested, 0.2% active;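 active = activity change below a set negative limit, meaning inhibition stronger than a set level, cut at about -70% in these data; inconclusive = activity change between two set negative limits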
Target sequence (P16473 whole entry, looked up): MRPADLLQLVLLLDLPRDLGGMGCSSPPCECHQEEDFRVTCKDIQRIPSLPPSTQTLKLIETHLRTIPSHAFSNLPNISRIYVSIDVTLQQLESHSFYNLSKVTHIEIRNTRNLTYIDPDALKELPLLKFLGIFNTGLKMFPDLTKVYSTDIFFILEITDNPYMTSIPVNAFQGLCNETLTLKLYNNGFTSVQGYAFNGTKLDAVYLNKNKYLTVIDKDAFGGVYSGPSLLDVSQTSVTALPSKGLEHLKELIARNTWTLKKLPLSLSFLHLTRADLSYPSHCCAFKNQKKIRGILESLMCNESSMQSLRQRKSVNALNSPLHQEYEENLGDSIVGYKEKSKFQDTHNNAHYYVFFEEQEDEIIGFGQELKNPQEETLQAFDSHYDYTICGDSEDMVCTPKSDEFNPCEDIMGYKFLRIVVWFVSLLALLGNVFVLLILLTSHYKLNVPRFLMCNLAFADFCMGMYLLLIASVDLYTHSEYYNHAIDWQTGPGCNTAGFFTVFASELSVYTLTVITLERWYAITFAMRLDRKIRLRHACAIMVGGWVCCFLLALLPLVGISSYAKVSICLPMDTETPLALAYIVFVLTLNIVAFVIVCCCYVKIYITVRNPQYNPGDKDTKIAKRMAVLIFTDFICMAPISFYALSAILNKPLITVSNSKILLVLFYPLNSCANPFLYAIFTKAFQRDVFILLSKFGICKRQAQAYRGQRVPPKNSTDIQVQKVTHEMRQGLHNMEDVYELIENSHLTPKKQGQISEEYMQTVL
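Read-out is FRET at 665 nm (cryptate excitation 337 nm) from a cryptate-tagged anti-cAMP antibody, competed by cell cAMP against cAMP-d2. Compounds are tested on freshly harvested TSHR cells challenged with 4nM TSH (EC80) for 2 hours at 37 deg C.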
gsp antagonist: antagonizes gsp, the McCune-Albright syndrome mutation; gsp-mutant cells, cAMP HTRF, 30 min; Potency, µM (titrated, usually from 76.9 µM), actives largely listed as inhibitors; 340,000 tested, 0.4% active; AID 624288; calls by dose curve; cell line not stated here;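 note: intracellular cAMP measured with PDE inhibitor Ro 20-1724 present during compound exposure; nearly all actives have a fitted effect of over 65% in size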
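Cells, 2000/well, grown 16–24 h in DMEM 10% FBS with 0.5 mg/ml G418, then compounds plus […] (300 uM addition stock), 30 min at 37C. cAMP read by HTRF (cAMP-d2 and anti-cAMP antibody-K in lysis buffer) after 30 min RT.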
uPA surface inh: cell surface uPA generation inhibition. AID 540303. Potency, µM (doses to about 38.3 µM), usual class: inhibitors. 330,000 tested, 0.31% active. cell surface uPA generation assay, qHTS; active = well fitted inhibition curve with a large enough effect; inconclusive = small, poorly fitted or top-dose-only effect; inactive = no such curve, though single readings can be large or run the other way; tested in mouse RAW 264.7 cells; note: nearly all actives have a fitted effect of over 55% in size
MmCpn inh: M. maripaludis TRiC chaperonin inhibition. 330,000 tested, 0.031% active. Potency, µM (top dose mostly 76.9 µM), hits mostly inhibitors. purified Mm-Cpn ATPase, ADP Transcreener TR-FRET; active = well fitted inhibition curve with a large enough effect; inconclusive = small, poorly fitted or top-dose-only effect; note: nearly all actives have a fitted effect of over 80% in size
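Inhibition of chaperonin ATP hydrolysis is measured as reduced ADP production, detected by competitive TR-FRET in which signal falls with ADP. Final enzyme 25 nM and ATP 10 uM, reacted 30 min at 37°C.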
gsp agonist: activates gsp, the McCune-Albright syndrome mutation; 340,000 tested, 0.13% active; gsp mutant cells, cAMP HTRF, 30 min; Potency, µM (series often up to 76.9 µM), most hits filed as activators; active = well fitted activation curve with a large enough effect; inconclusive = small, poorly fitted or top-dose-only effect, or another doubt; inactive = no such curve, though single readings can be large or run the other way; cell line not stated here;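 note: phosphodiesterase inhibitor Ro 20-1724 added with compounds to block cAMP breakdown; nearly all actives have a fitted effect of over 60% in size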
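Cells in DMEM/10% FBS with G418 were pretreated with compounds in DMSO plus […] (300 uM stock) for 30 min at 37C. cAMP was measured by HTRF (cAMP-d2 plus anti-cAMP antibody-K) after 30 min at room temperature.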
Of the large screens only hits and unclear results are named; the others gave an inactive call. Only some compounds are listed: those with a hit (about 1.2% of all), similar ones and a draw of the others.

Cc1ccc(S(=O)(=O)NCC2COc3ccccc3O2)cc1 (centres undefined)	none
CCc1cc2c(=O)c(-c3ccc4c(c3)OCCO4)coc2cc1OC(=O)c1ccco1	none
CN(C)S(=O)(=O)c1ccc(N2CCCC2)c(C(=O)NNC(=O)c2ccc(Br)cc2)c1	none
COc1ccc(N2C(=O)C3CCCCC3C2=O)cc1NC(=O)c1ccccc1 (centres undefined)	gsp agonist inconclusive
Cc1cc(CNC(=O)COc2ccccc2)c2ccccc2n1	none
Cc1ccc(CNS(=O)(=O)c2ccc3c(c2)NC(=O)CS3)cc1	CCT chaperon mod -73.6
COc1ccc([C@H]2CC(=O)C=C(c3cc(C)ccc3F)C2)cc1	uPA surface inh inconclusive
Cc1csc(C(=O)O)c1NC(=O)c1c(Cl)cccc1Cl	CCT chaperon mod -87.3
CCN(CC)S(=O)(=O)c1ccc(N2CCCC2)c(NS(=O)(=O)c2ccc(F)cc2)c1	gsp agonist 25µM
O=C(Nc1ccc(S(=O)(=O)NC2=NCCCCC2)cc1)c1ccc([N+](=O)[O-])s1	uPA surface inh 10µM
O=C(Nc1ccccn1)c1cc2ccccc2o1	uPA surface inh inconclusive
CC1CCN(S(=O)(=O)c2cccc(C(=O)N(C)C3(C)CCS(=O)(=O)C3)c2)CC1 (centres undefined)	none
COc1cc(Cl)c(C)cc1NC(=O)c1ccccc1NC(=O)CN1CCN(C(C)=O)CC1	none (no result: TSHR antagonist, gsp antagonist, uPA surface inh, MmCpn inh)
O=C(NC(Nc1ncc(S(=O)(=O)c2ccc([N+](=O)[O-])cc2)s1)(C(F)(F)F)C(F)(F)F)c1ccc(Cl)cc1	gsp antagonist 35µM
Cc1nc(S/C(=C/c2ccc(-c3cc(Cl)ccc3C)o2)C(=O)O)n[nH]1	gsp antagonist 28µM
COc1ccccc1NC(=O)N1CCc2[nH]c3ccc(Cl)cc3c2C1	none
COc1ccc(CNC(=O)CCC2N=C3c4ccccc4N=C(SCC(=O)NCC4CCCO4)N3C2=O)cc1 (centres undefined)	gsp agonist inconclusive
O=C(NCCOC(=O)c1ccc([N+](=O)[O-])cc1)c1cccnc1	gsp agonist 17.8µM
C#CCOc1ccccc1/C=N/NC(=O)c1ccccc1OCc1ccccc1	gsp antagonist 13µM
Cc1cc(/C=C2/NC(=O)N(Cc3ccccc3F)C2=O)c(C)n1C(C)C	gsp antagonist 11µM
CC1(C)c2ssc(=S)c2-c2ccccc2N1C(=O)c1ccco1	TSHR antagonist -74.2
Cc1oc2ccc(O)cc2c1C(=O)c1ccc([N+](=O)[O-])cc1	none
Cc1ccc(-c2nc3ncccc3o2)cc1NC(=O)c1cccs1	gsp antagonist 35µM
O=C1C2CCCN2C(c2ccccc2)N1c1ccc(F)cc1 (centres undefined)	none
Nc1nn(-c2ccccc2)c(N)c1N=Nc1ccccc1	uPA surface inh 5µM
c1ccc2c(c1)ccc1ccccc12	none
O=C(/C=C/c1ccc(Br)cc1)NC(=O)c1ccccc1O	none (no result: gsp antagonist)
Cc1ccc2cc(/C=N/NC(=O)c3ccc(F)cc3)c(Cl)nc2c1	none
CC(=O)c1c(C)[nH]c(C(=O)COc2cc(C)ccc2C(C)C)c1C	TSHR antagonist inconclusive, gsp antagonist 11µM
COc1ccc(N(C)S(=O)(=O)c2ccc3c(c2)CCN3C(=O)C2CC2)c(OC)c1	gsp antagonist 28µM
COC(=O)C1=C(C)NC(=O)NC1c1c(O)ccc2ccccc12 (centres undefined)	none
CCOc1ccc2[nH]cc(C(=O)N3CCN(C4CCCCC4)CC3)c(=O)c2c1	CCT chaperon mod -57.1 (no result: TSHR antagonist, MmCpn inh)
O=S1(=O)CC(O)C(NCCO)C1 (centres undefined)	gsp antagonist inconclusive
O=C(CNC(=O)c1ccc(Cl)cc1Cl)OCn1nnc2ccccc2c1=O	none
Cc1cccc(/C=N/Nc2ccc3ccccc3n2)c1	uPA surface inh 8.9µM, gsp agonist inconclusive
CC1CCN(c2nnc(-c3ccccc3)c3ccccc23)CC1	gsp antagonist inconclusive
CN(CC(=O)Nc1cccc(F)c1)C(=O)c1ccc2c(c1)CC(c1ccccc1)OC2=O (centres undefined)	uPA surface inh 4µM
C=CCOc1c(Cl)cc(CNc2ccc(N(C)C)cc2)cc1OC	TSHR antagonist -108, gsp antagonist inconclusive, MmCpn inh 16µM (no result: uPA surface inh)
CCN(CC)c1ccc2nc3c4ccccc4c(=O)cc-3oc2c1	CCT chaperon mod -48
C(=N\Nc1ccc2ccccc2n1)/c1ccc2c(c1)OCCO2	uPA surface inh 2.2µM, gsp agonist inconclusive
Cc1ccccc1NC(=O)c1cc2ccccn2n1	TSHR antagonist -84, uPA surface inh inconclusive
CCc1ccc(S(=O)(=O)NCc2csc(C)n2)s1	none
O=C(COC(=O)/C=C/c1ccc(OC(F)F)cc1)NC1CCCC1	CCT chaperon mod -117
Cc1csc(Sc2nc3c(c(=O)[nH]c(=O)n3C)n2Cc2ccccc2Cl)n1	gsp antagonist 40µM
O=C(O)c1ccc(N2CCS(=O)(=O)CC2)cc1	none
CN(C)S(=O)(=O)c1ccc(N2CCCC2)c(C(=O)NNC(=O)c2ccc(F)cc2)c1	CCT chaperon mod -61, uPA surface inh inconclusive (no result: TSHR antagonist)
CCC(Sc1ccc2nnc(-c3cccnc3)n2n1)C(=O)O (centres undefined)	MmCpn inh inconclusive, gsp agonist 2.5µM
CN(C)/C=C/c1oc2ccc(O)cc2c1[N+](=O)[O-]	gsp antagonist 28µM
COc1ccccc1-c1cc(C(F)(F)F)c(C#N)c(=O)[nH]1	none
Clc1cccc(Cl)c1C1Nc2cccc3cccc(c23)N1	TSHR antagonist -70
CSc1ccc(C(=O)N2CCc3ccc(NC(=O)c4ccccn4)cc3C2)cc1	gsp antagonist 31.6µM
O=C(CCC(F)(F)F)N1CCCC(CO)(CCc2ccccc2)C1 (centres undefined)	none
O=C(Cc1ccccc1)NNc1c2ccccc2nc2ccccc12	none
O=C(NCc1nnc2c(C(F)(F)F)cc(Cl)cn12)c1ccc(Br)o1	gsp agonist 12.6µM
CC(C)C[C@H]1COCCS(=O)(=O)N1Cc1cccc(F)c1	none (no result: TSHR antagonist, MmCpn inh, gsp agonist)
Cc1occc1-c1nnc(SCC(=O)N2CCOCC2)n1CCc1ccccc1	none
OCCNc1ccc(Cl)cc1	none
COC(=O)C(C)Sc1ccc2nnc(-c3ccccc3)n2n1 (centres undefined)	gsp agonist 10µM
CCN(CC)S(=O)(=O)c1ccc(C(=O)OCCNC(=O)c2cccnc2)cc1	gsp agonist 31.6µM
COc1cccc(OC)c1C(=O)Nc1ccc2c(c1)N(S(=O)(=O)c1cccs1)CCC2	TSHR antagonist -112
Cc1[nH]c2ccc(F)cc2c1CCN(Cc1ccco1)C(=S)NC(C)(C)C	none
CCN(CC)S(=O)(=O)c1ccc(N2CCCC2)c(NS(=O)(=O)c2ccccc2)c1	none
